From PubChem BioAssay AID1508607 (The Scripps Research Institute Molecular Screening Center, 2020)
Hit rate of the full screen: of about 2,300 compounds, about 20 (0.9%) were called active.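 Rule for the calls: active = mean percent activation across replicates above the counterscreen hit cutoff of 9.17%; inactive = the rest.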 Only a selection was taken, and actives are over-represented in it overall.

target: Glucose-dependent insulinotropic receptor (Homo sapiens) (UniProt Q8TDV5); experiment: GPR119 activators in beta-arrestin cells, confirmation, counter-screen for GPR151 activator project, cell-based, PathHunter beta-arrestin, luminescence, set 2 (AID 1508607); conditions: 90 min, at 11.2 µM, active compounds read high;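 note: 0% = median of sample wells and 100% = wells given EA reagent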
Sequence (Q8TDV5 whole entry, looked up): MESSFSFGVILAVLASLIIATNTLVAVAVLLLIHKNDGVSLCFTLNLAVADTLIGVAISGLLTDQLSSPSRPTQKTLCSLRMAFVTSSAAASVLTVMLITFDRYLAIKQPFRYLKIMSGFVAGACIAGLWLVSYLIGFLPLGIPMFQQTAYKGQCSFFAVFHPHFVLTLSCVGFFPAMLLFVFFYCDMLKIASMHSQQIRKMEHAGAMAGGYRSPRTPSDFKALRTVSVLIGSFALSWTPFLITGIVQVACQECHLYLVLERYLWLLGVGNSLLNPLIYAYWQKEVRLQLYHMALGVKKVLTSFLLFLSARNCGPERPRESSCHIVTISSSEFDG

SMILES	activation
C=CCN1/C(=C\C=C2\C=Nc3ccc(Br)cc32)C=Cc2ccc(C)cc21	20.7% (active)
CC[C@@H](C(=O)C(C)[C@@H](O)[C@H](C)CCc1ccc(C)c(O)c1C(=O)O)C1OC(CC)(C2CC[C@](O)(CC)[C@H](C)O2)C[C@@H]1C (stereo not given in full)	29.8% (active)
CSc1ccccc1N1C(=O)CC(Sc2ccccc2C(=O)O)C1=O (stereo not given)	2.04% (inactive)
O=C(O)c1cc([N+](=O)[O-])c(C(=O)O)cc1Oc1ccc(Cl)cc1	3.33% (inactive)
COc1ccc(C(=O)Nn2c(-c3ccc(F)cc3)nc3ccccc3c2=O)cc1Br	-2.33% (inactive)
CCSc1nnc(CSc2ncccn2)n1-c1ccccc1	-3.02% (inactive)
Nc1ccc(C(=O)NCC2COc3ccccc3O2)cc1[N+](=O)[O-] (stereo not given)	6.14% (inactive)
C=CCNC(=O)c1cccc(NS(=O)(=O)c2ccc(Cl)cc2)c1	4.37% (inactive)
CCC(=O)N1CCN(c2ccc(NC(=O)c3ccco3)cc2)CC1	0.71% (inactive)
O=S(=O)(/C=C/c1ccccc1)N1c2ccccc2C=CC1c1c[nH]c2ccccc12 (stereo not given)	-5.1% (inactive)
CC1=NNC(=O)C1CCC(=O)N/N=C(\C)c1ccc(C)cc1 (stereo not given)	-4.69% (inactive)
CC1(C(=O)NCC2Cc3cccc(-c4ncccn4)c3O2)CC1 (stereo not given)	1.78% (inactive)
Cc1nc2n(n1)C(c1ccc(Cl)cc1)C=C(c1ccc(Cl)cc1)N2 (stereo not given)	-0.05% (inactive)
O=C(CSC1=NC(=O)C(c2ccccc2)C(=O)N1)c1ccccc1 (stereo not given)	-3.69% (inactive)
CSc1nc2sccn2c(=O)c1C(=O)NCc1ccccc1Oc1ccccc1	-1.15% (inactive)
Cc1cc(OCC(=O)Nc2sc(C)c(C)c2C(N)=O)ccc1Br	3.41% (inactive)
Cc1cc(Nc2ccc(N3CCOCC3)cc2)nc(Nc2ccc(-n3ccnc3)cc2)n1	3.07% (inactive)
Cc1cccc(NC(=O)c2c(-c3ccccc3Cl)noc2C)c1C	0.14% (inactive)

SMILES	activation
COC(=O)c1c(OCC2CCCCO2)cc(=O)n2c1CCN(Cc1ccsc1)CC2 (stereo not given)	0.67% (inactive)
Cc1[nH]c2ccc(OCc3ccccc3)cc2c1CCNC(=O)COc1ccc(F)cc1F	-2.17% (inactive)
CCc1nnc2c3c4c(sc3nc(CC)n12)CCCC4	-1.48% (inactive)
O=C(NCCO)C(=O)Nc1cccc(Cl)c1Cl	1.5% (inactive)
CCC1CN(CCNC(=O)c2ccc(C(C)=O)s2)Cc2cc(OC)ccc2O1 (stereo not given)	2.67% (inactive)
COc1ccc(CCNc2ccnc(Nc3ccc(N4CCOCC4)cc3)n2)cc1	10.5% (active)
COc1ccc(-n2ncc3c(Nc4cccc(F)c4)ncnc32)cc1	2.73% (inactive)
Cc1cc(Oc2nc3ccccn3c(=O)c2/C=C(\C#N)C(=O)N2CCCCC2)ccc1Cl	-22.9% (inactive)
O=C(COc1ccccc1[N+](=O)[O-])N/N=C/c1ccc(Br)cc1	0.11% (inactive)
COc1cc(Nc2ccnc(Nc3ccc(N4CCOCC4)cc3)n2)cc(OC)c1OC	7.31% (inactive)
c1ccc(N2CCOCC2)c(Nc2nc3ccccc3n3cnnc23)c1	0.28% (inactive)
CCN(CC)S(=O)(=O)c1ccc(-c2csc(=Nc3ccccc3OC)n2CC)cc1	-1.01% (inactive)
O=C(O)c1c(CNC2CCCc3ccccc32)c2ccccc2n1Cc1ccccc1 (stereo not given)	-2.12% (inactive)
N#C/C(=C/c1cc(Cl)ccc1Cl)c1nc2ccccc2c(=O)[nH]1	-3.12% (inactive)
CCOC(=O)CCCN(Cc1ccc(F)cc1)S(=O)(=O)c1ccc(F)c(C)c1	0.45% (inactive)
COc1ccc(-c2nc3c(=O)n(C)c4ccccc4c3o2)cc1	-4% (inactive)
Cc1cccc2c(N3CCCC3)nc(CNS(=O)(=O)c3ccc4c(c3)OCCO4)nc12	-0.61% (inactive)
